The structures appear in SMILES notation. Values joined by “and” are separate entries in the source; they are usually repeats but may differ in a detail not shown here. Equal entries are not always repeated. This is part of a sample that, as a whole, favours compounds with a hit. Of some 79,000 tested, about 15% had one in any assay. Values without a mark were called inactive. Active and inactive are the calls of the source. Rule as the data show it: active = growth inhibition above about 70%; inactive = the rest.

Assay [1] in a line: NCI Yeast Anticancer Drug Screen. Data for the rad50 strain (AID 155).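 Also: 0% = growth of vehicle-only cultures of the same strain.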 The conditions noted are these: S. cerevisiae rad50 strain growth inhibition, stronger effect = higher value; at 50.0 µM unless noted. The procedure, abridged: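 Cells are treated with compound, grown, and their growth is then scored against vehicle-only cultures of the same repair-deficient yeast strain.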
A short description of assay [2]: NCI Yeast Anticancer Drug Screen. Data for the mec2-1 strain (AID 157). Particulars: S. cerevisiae mec2-1 strain, stronger effect = higher value; at 50.0 µM unless noted. A digest of the protocol:
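Yeast mec2-1 mutant treated with compound. Readout: growth inhibition vs vehicle controls.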

A short description of assay [3]: NCI Yeast Anticancer Drug Screen. Data for the sgs1 mgt1 strain (AID 161).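 Also: 0% = growth of cultures given vehicle only.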 Particulars: S. cerevisiae sgs1 mgt1 strain, stronger effect = higher value; at 50.0 µM unless noted. The procedure, abridged:
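Read-out: growth inhibition vs vehicle controls. Cells: mutant yeast strain deficient in DNA damage repair.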

Assay [4] in a line: NCI Yeast Anticancer Drug Screen. Data for the cln2 rad14 strain (AID 165).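 Also: 0% = growth equal to vehicle treated cultures.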 The conditions noted are these: S. cerevisiae cln2 rad14 strain, stronger effect = higher value; at 50.0 µM unless noted. A digest of the protocol: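 cln2 rad14 yeast strain; compound exposure; growth inhibition read vs vehicle controls.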
The nature of assay [5]: NCI Yeast Anticancer Drug Screen. Data for the bub3 strain (AID 167). The conditions noted are these: S. cerevisiae bub3 mutant strain, stronger effect = higher value; at 50.0 µM unless noted. A digest of the protocol: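 Part of a panel of yeast mutants defective in DNA damage repair or cell cycle regulation. Each strain is grown with compound, and inhibition is calculated relative to solvent-treated cultures.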

Assay [6] is described as follows: NCI Yeast Anticancer Drug Screen. Data for the mlh1 rad18 strain (AID 175). Particulars: S. cerevisiae mlh1 rad18 strain growth inhibition, stronger effect = higher value; at 50.0 µM unless noted. A digest of the protocol: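 Yeast w/ defined DNA-repair lesions; compound exposure; growth vs vehicle controls → % inhibition.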

With `CCOC(=O)C(C#N)(CC(=O)OC)C(c1cccc2ccccc12)c1cccc2ccccc12` (centres undefined), the growth inhibition was 10.9% in assay [1]; -12.7% in assay [2]; 12.7% in assay [3]; 21% in assay [4]; -7.15% in assay [5]; 13.8% in assay [6].

Regarding `CCOC(=O)c1c(C)cc(=O)oc1C`, the growth inhibition is -8.65% and 3.95% in assay [1]; 7.55% and -1.6% in assay [2]; -4.65% and -3.25% in assay [3]; -31.3% and -11.1% in assay [4]; 2.3% and -1.7% in assay [5]; -11.8% and 8.75% in assay [6].

With `O=C(O)c1cccnc1C(=O)O`, the growth inhibition in assay [1] is -23.8% and 10.8%; in assay [2], -8.85% and -5.35%; in assay [3], 2.65% and -2.2%; in assay [4], -30.2% and 10.3%; in assay [5] it was -12% and -28.2%; in assay [6], 3.9% and 8.65%.

As to `Cc1ccc(NC(=O)CCCl)cc1`, the growth inhibition was 3.4% in assay [1]; -1.55% in assay [2]; 2.05% in assay [3]; -19.1% in assay [4]; -0.5% in assay [5]; -14.3% in assay [6].

As for `O=c1[nH]c(=O)n(C2OC(CO)C(O)C2Br)cc1Br` (centres undefined), the growth inhibition in assay [1] is -2.25%; in assay [2] it was -3.3%; in assay [3], -6.8%; in assay [4], -7.6%; in assay [5], 0.65%; in assay [6], 23.9%.

Consider `CSC(=NC(=O)c1ccccc1)SCCSC(=NC(=O)c1ccccc1)SC`, for which the growth inhibition in assay [1] was 6.45%; in assay [2], -7.35%; in assay [3], 2.8%; in assay [4] it was 33.6%; in assay [5], -3.65%; in assay [6] it was 6.35%.

Consider `COc1cc(/C=N/NC(=O)c2ccccc2NC(=O)c2ccccc2)ccc1O`, for which the growth inhibition in assay [1] was 2.05%; in assay [2] it was -13%; in assay [3] it was 20.1%; in assay [4], -32.5%; in assay [5], 37.7%; in assay [6] it was 30.9%.

On to `C/C(=N\NS(=O)(=O)c1ccc(C)cc1)c1cccs1`, for which the growth inhibition in assay [1] was -3.9%; in assay [2], 7.1%; in assay [3] it was 6.4%; in assay [4], 4.2%; in assay [5] it was 10.2%; in assay [6] it was 12.6%.

With `CC(=O)c1ccc(N=CC2CCCCC2=O)cc1` (centres undefined), the growth inhibition in assay [1] was -8.35%; in assay [2], 2.7%; in assay [3], 17.1%; in assay [4] it was -30.1%; in assay [5], -2.9%; in assay [6], -13.9%.

Regarding `Oc1cccc2c1CCCC2`, the growth inhibition in assay [1] was -1.25%; in assay [2], -12.2%; in assay [3], -37%; in assay [4], -16.4%; in assay [5], -1.85%; in assay [6], -3.9%.

In the case of `CC1=NCC23CC(=O)C4C(CCC5(C)CC(O)CCC45C)C2CCC13` (centres undefined), the growth inhibition in assay [1] was 0.85%; in assay [2], -0.95%; in assay [3], 7.6%; in assay [4], -36.6%; in assay [5], 20.4%; in assay [6], 1.9%.

With `Cc1cc(Cl)cc2c1OC(C)OC2=O` (centres undefined), the growth inhibition in assay [1] was -7.85%; in assay [2], 0.2%; in assay [3], -17.6%; in assay [4], -5.6%; in assay [5], 11.6%; in assay [6], 28.6%.

As for `Cc1ccc(C2=Nc3cc(C)c(Cl)cc3S(=O)(=O)NN2)cc1`, the growth inhibition is -29.1% in assay [1]; -24.9% in assay [2]; -48.8% in assay [3]; -5.2% in assay [4]; -18.5% in assay [5]; -26.8% in assay [6].

For the compound `COc1ccc(C2S/C(=C\c3ccc([N+](=O)[O-])cc3)C(=O)N2NC(=O)Cc2ccccc2)cc1` (centres undefined), the growth inhibition in assay [1] was 17.9%; in assay [2], -7.95%; in assay [3] it was 2.9%; in assay [4], -23.8%; in assay [5], 11.4%; in assay [6], 8.65%.

As for `Cc1cc(=O)c2c(o1)C(=O)c1occc1C2=O`, the growth inhibition in assay [1] is -9.5%; in assay [2] it was -34.5%; in assay [3] it was -3.9%; in assay [4], 5.85%; in assay [5] it was -6.1%; in assay [6], -13%.

Regarding `Cc1ccc(N(C)S(=O)(=O)c2ccccc2)cc1`, the growth inhibition in assay [1] was 11.4%; in assay [2], -31.3%; in assay [3], 15.4%; in assay [4], 4.25%; in assay [5], 22.6%; in assay [6], 4.55%.

For the compound `CCCCN(CCCC)CC(=O)NC(=O)c1ccccc1`, the growth inhibition was -9.55% in assay [1]; -5.55% in assay [2]; 3.35% in assay [3]; -38.5% in assay [4]; 10.8% in assay [5]; -14.3% in assay [6].

On to `C#CCN(N=O)C(=O)NCCCCC(NC(=O)OCc1ccccc1)C(=O)OCc1ccccc1` (centres undefined), for which the growth inhibition is -6.65% in assay [1]; -8.15% in assay [2]; -26.6% in assay [3]; -4.5% in assay [4]; 10.3% in assay [5]; -24.9% in assay [6].

For the compound `CC1=C(c2ccccc2)OC(c2ccccc2)=C[P+]1(c1ccccc1)c1ccccc1`, the growth inhibition was 97.8% (active) in assay [1]; 99.5% (active) in assay [2]; 99.4% (active) in assay [3]; 99.3% (active) in assay [4]; 99.3% (active) in assay [5]; 99.2% (active) in assay [6].

These data come from PubChem BioAssay (NCI).
